# Laboratory results from PubChem BioAssay (NCI).
# Several values for one entry are separate records, joined by “and”; a condition that tells them apart may be missing. Equal entries are not always repeated. This is part of a sample that, as a whole, favours compounds with a hit. Of some 83,000 tested, about 20% had one in any assay.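 Plates (96-well) were seeded with cells, treated with compound at one concentration, and incubated for 48 hours before percent growth was determined.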 A number with no mark means an inactive call. Activity calls are given as the source filed them. How the source made its calls: active means growth percent below 10; inactive means the rest.
# How the values were obtained:
# Test in all cases: NCI-60 one-dose screen, 48 h (100 = growth as untreated, 0 = no growth, -100 = all killed)
# Conditions in all cases: 10 µM unless noted
# HCT-15 colon = system: HCT-15 colon
# HT29 colon = system: HT29 colon
# SNB-75 CNS = system: SNB-75 CNS
# SNB-19 CNS = system: SNB-19 CNS
# U251 CNS = system: U251 CNS
# PC-3 prostate = system: PC-3 prostate
# SK-MEL-5 melanoma = system: SK-MEL-5 melanoma
# UACC-62 melanoma = system: UACC-62 melanoma
# LOX IMVI melanoma = system: LOX IMVI melanoma
# SK-MEL-28 melanoma = system: SK-MEL-28 melanoma
Compound,growth (HCT-15 colon),growth (HT29 colon),growth (SNB-75 CNS),growth (SNB-19 CNS),growth (U251 CNS),growth (PC-3 prostate),growth (SK-MEL-5 melanoma),growth (UACC-62 melanoma),growth (LOX IMVI melanoma),growth (SK-MEL-28 melanoma)
O=C1C=CC(=O)N1C1c2ccccc2-c2ccccc21,61.6%,92.9%,74.9%,105%,92.8%,94.1%,105%,102%,93.9%,104%
OC(CNc1ccnc2cc(Cl)ccc12)CNc1ccnc2cc(Cl)ccc12,97%,7.67% (active),31.8%,41.3%,3.22% (active),69.7%,53.7%,88.3%,-79.2% (active),-82.7% (active)
CCOc1ccc(-c2nc3ccc(-c4nc5ccc(N6CCN(C)CC6)cc5[nH]4)cc3[nH]2)cc1,23.7%,-68.3% (active),-90.2% (active),-96.2% (active),-98.1% (active),-47.8% (active),-96.7% (active),-96.5% (active),-88% (active),-88.6% (active)
CCCCCCCCCCCCCCCCN(CC)CC,-90.2% (active),-56.8% (active),-22.6% (active),-87.9% (active),-66.8% (active),0.915% (active),-97.7% (active),-86.6% (active),-100% (active),-91% (active)
O=C1C2=C(Nc3cc([N+](=O)[O-])ccc3N2)OC1c1c2ccccc2cc2ccccc12 (stereo unspecified),20.5%,51.4%,52.4%,40.2%,31.4%,20.5%,56.7%,44.6%,38.1%,77.5%
COc1cc(/C=C/C(C)=O)ccc1O,96.9% and 96.3%,109% and 125%,98.4% and 82.5%,98.3% and 112%,103% and 104%,92.5% and 102%,97% and 113%,88.5% and 107%,104%,112% and 103%
Nc1nc(N)c2c(ccc3c2ccn3Cc2cccc([N+](=O)[O-])c2)n1,-84.6% (active),-60% (active),-89.8% (active),-92.2% (active),-87.9% (active),-54.1% (active),-98% (active),-94.8% (active),-83.4% (active),-97.1% (active)
CC1=CC(O)C2CC1C2(C)C (stereo unspecified),104% and 112%,88.2% and 98.1%,84.6% and 95.3%,103% and 116%,100% and 110%,94.9% and 86.4%,103% and 104%,101% and 105%,98% and 105%,107% and 115%
CCCCCCCCCCCCCCCC[N+](C)(CCO)Cc1cnc[nH]1 (stereo unspecified),23.5%,-58.8% (active),-86.6% (active),-98.8% (active),-86.5% (active),-37.5% (active),-99.8% (active),-76.4% (active),-79% (active),-43.2% (active)
COC(=O)c1nc(=S)[nH]c(C(=O)OC)c1C(=O)c1ccccn1,16.8%,34.5%,57.2%,43.1%,31%,31.1%,-26.2% (active),11.9%,10.2%,38.1%
O=C(/C=C\c1ccccc1)N1c2ccccc2CC1c1c[nH]c2ccccc12 (stereo unspecified),55.7%,21.8%,62.4%,85.8%,74.1%,53.6%,87.6%,48.9%,67.9%,88.8%
CCCCCCC(C)c1ccccc1O (stereo unspecified) (tested in a mixture with another compound),105%,113%,128%,106%,104%,94.8%,111%,99.6%,95.8%,111%
NC(=S)N/N=C\c1nccc2c(C(F)(F)C(F)(F)C(F)(F)F)cccc12,28.2%,8.84% (active),20.2%,21.8%,-9.91% (active),9.51% (active),-54.7% (active),-39.8% (active),4.13% (active),25.2%
C/C=C1\SC(=S)NC1=O,98.9%,108%,88.5%,102%,96.2%,95.1%,99.8%,97.8%,101%,107%
Cc1ccc(C(=Nc2ccccc2)N=P(c2ccccc2)(c2ccccc2)c2ccccc2)cc1,2.78% (active),2.74% (active),15.6%,-15.8% (active),-7.18% (active),-31.5% (active),-96.6% (active),-78.5% (active),-82.9% (active),-48.6% (active)
CN=C(N)N/N=C(\C)c1ccc2c(c1)Cc1cc(/C(C)=N/NC(N)=NC)ccc1-2,2.4% (active),-49.7% (active),-46.5% (active),-43.6% (active),-78.9% (active),15.9%,-89.9% (active),-78.3% (active),-49.3% (active),-64.7% (active)
Cc1ccc2nc(-[n+]3cc4ccccc4cc3C)ccc2c1,104%,14.5%,34.5%,27.2%,22.6%,17.5%,-27.5% (active),30.7%,46.6%,43.1%
Nc1ccc(SSc2ccc(N)cc2)cc1,88.6%,112%,102%,109%,76%,84.8%,89.6%,91.1%,79.6%,114%
CC(C)(C)c1ccc(O)c(C2CCCCC2)c1,102%,87%,100%,122%,101%,95%,–,96.7%,104%,110%
S=C(NCCNC(=S)[S][Sn]([c]1ccccc1)([c]1ccccc1)[c]1ccccc1)[S][Sn]([c]1ccccc1)([c]1ccccc1)[c]1ccccc1,-73.8% (active),-93.1% (active),-60.8% (active),-92.8% (active),-100% (active),-82.5% (active),-100% (active),-64.1% (active),-86.5% (active),-98.8% (active)
COc1ccccc1OC(=O)Oc1ccccc1OC,110% and 95.2%,102% and 95.7%,97.8% and 90.8%,104%,111% and 106%,102% and 81.8%,100%,100% and 96.4%,107% and 95%,110% and 106%
COc1cc(/C=C(/C)C[N+](=O)[O-])ccc1O,46.1%,101%,78.4%,97.8%,92%,93.8%,–,83.6%,47.5%,54.3%
N#CSCC(=O)c1ccc(Cl)cc1,18.1%,-19.4% (active),33%,81.9%,31.9%,45.5%,–,51.5%,12.3%,73.4%
O=C1OCc2cccc3cccc1c23,94.6%,105%,85.2%,104%,106%,89.5%,–,95.5%,103%,107%
